In PubChem BioAssay (NCATS):
The source made the active and inactive calls. Calls follow the shape of the dose curve; as a rule, active = well fitted curve in the direction sought with a large enough effect; inactive = no such curve, though single readings can be large or run the other way.

Assay: qHTS for small molecule inhibitors of Yes1 kinase: Counter Assay (AID 686950);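 also: no kinase present so only ADP-Glo detection of a fixed ADP amount is tested; luminescence from ADP-Glo reporting ADP in a fixed ATP and ADP mixture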
Settings: series mostly up to 76.9 µM
Text: The Src family of non-receptor protein tyrosine kinases contains nine members, including Yes1, Src, Fyn, Lyn, and […]. These kinases have important roles in a variety of cellular functions, such as cell proliferation, survival, and differentiation. Src, the most well characterized member of this family, has been previously identified as a proto-oncogene. […] In melanoma, it has been shown that Yes1, and not other family members, such as Src, is functionally involved in the malignant phenotype. Additionally, a recent study examining the downregulation of Yes1 by shRNA found significant effects on cell survival/growth for basal-like and Her2-positive breast cancers. Despite the potential for Yes1 to be a target for the above-described cancers, there are very few reports on the identification of potent and selective inhibitors of Yes1 kinase. Antagonists of Yes1 would further elucidate Yes1 biology and help to confirm whether Yes1 is a viable target for therapeutic intervention in a variety of cancers.
A compound that inhibits Yes1 could be important for the treatment of various cancers in which Yes1 is highly expressed and can also be used as a tool compound to help further elucidate Yes1 biology. To that end, we have developed a sensitive HTS biochemical assay for Yes1 activity. This assay was screened against several small compound libraries to look for modulators of activity. The cherrypicked compounds were screened against this counter assay, which evaluates whether the compounds have any effect on the ADP-Glo detection kit. Compounds that show inhibition in this assay have interference with the detection system. Inactivity is the desired output for this assay.
NIH Molecular Libraries Probe Production Centers Network [MLPCN]
NIH Chemical Genomics Center [NCGC]
Two microliter of buffer (columns 1-48) are dispensed into Greiner, white solid-bottom 1536-well assay plates. Compounds (23 nL) are then transferred via Kalypsys pin tool equipped with 1536-pin array (10 nL slotted pins, V&P Scientific, San Diego, CA). The library compounds are in columns 5-48 and columns 1-4 serve as controls with DMSO. Following addition of compound and a 20 minute incubation, 1 uL of substrate/product mix (ATP and ADP from Sigma-Aldrich, St. Louis, MO) is added to columns 1, 2, 5-48 and 1 uL of substrate (ATP) is added to columns 3-4, and the plate is incubated for 60 minutes at room temperature. The amount of ADP is then quantified by the ADP-Glo Kit (Promega, Madison, WI). First, 2 uL of the first kit reagent is added, and the reaction is incubated for 45 minutes; then, 4 uL of the second kit reagent are added and the reaction is incubated for 30 minutes at which time the luminescence is read on a Viewlux plate reader (Perkin-Elmer, Waltham, MA). The final concentration of reagents in the reaction are 0.08 mM ATP and 0.02 mM ADP (or 0.1 mM ATP in the no ADP control columns), 100 uM EGTA, 10 mM MgCl2, 50 mM Tris pH 7.5, 1 mM DTT, 150 mM NaCl, 0.01% Brij-35, and 5% glycerol. Data are normalized to DMSO-treated control columns with ATP and […] (maximum signal) and with just ATP (minimum signal).

| SMILES | outcome |
| --- | --- |
| CC(O)(CS(=O)(=O)c1ccc(F)cc1)C(=O)Nc1ccc(C#N)c(C(F)(F)F)c1 (configuration not stated) | inactive |
| Cn1c(CCCC(=O)O)nc2cc(N(CCCl)CCCl)ccc21 | inactive |
| Cc1sc2c(c1C)C(c1ccc(Cl)cc1)=N[C@@H](CC(=O)OC(C)(C)C)c1nnc(C)n1-2 | inactive |
| CCCCC/C=C\C/C=C\C/C=C\C/C=C\CCCC(=O)NC1CC1 | inactive |
| Cn1cc(C2=C(c3cn(C4CCN(Cc5ccccn5)CC4)c4ccccc34)C(=O)NC2=O)c2ccccc21 | inactive |
| CC1=C2C[C@@H]3[C@@H](CC=C4C[C@@H](O)CC[C@@]43C)[C@@H]2CC[C@]12O[C@H]1C[C@H](C)CN[C@H]1[C@H]2C | inactive |
| Cc1cc(SCc2sc(-c3ccc(C(F)(F)F)c(F)c3)nc2C)ccc1OCC(=O)O | inactive |
| O=C(O)C(=O)c1cn(Cc2ccccc2)c2ccc(-c3ccc(OC(F)(F)F)cc3)cc12 | inactive |
| CN(C)CCN(C)CCc1ccc(Cl)c(Cl)c1 | inactive |
| COC[C@H]1OC(=O)c2coc3c2[C@@]1(C)C1=C(C3=O)C2CCC(=O)[C@@]2(C)C[C@H]1OC(C)=O (some centres not stated) | inactive |
| CNC(=O)c1ccc(N2C(=S)N(c3ccc(C#N)c(C(F)(F)F)c3)C(=O)C23CCC3)cc1F | inactive |
| C[C@@H]1[C@@H](C(=O)C[C@H]2O[C@@H]3O[C@]4(C)CC[C@@H]5[C@H](C)CC[C@@H]([C@H]2C)[C@@]35OO4)O[C@@H]2O[C@]3(C)CC[C@H]4[C@H](C)CC[C@@H]1[C@@]24OO3 | inactive |
| COc1ccc(C(=O)c2c(C)n(CCN3CCOCC3)c3ccccc23)cc1 | inactive |
| CNC(=O)N1N=C(c2ccc(N)cc2)c2cc3c(cc2CC1C)OCO3 (configuration not stated) | inactive |
| C[C@@H]1[C@@H](CC(C[C@H]2O[C@@H]3O[C@]4(C)CC[C@@H]5[C@H](C)CC[C@@H]([C@H]2C)[C@@]35OO4)C[S+](=O)([O-])c2ccc(COC(=O)N(C)C)cc2)O[C@@H]2O[C@]3(C)CC[C@H]4[C@H](C)CC[C@@H]1[C@@]24OO3 (some centres not stated) | inactive |
| C[C@]12CCC(=O)C(O)=C1CC[C@@H]1[C@@H]2CC[C@]2(C)C(=O)CC[C@@H]12 | inactive |
| COC1(CS(=O)c2ccccc2)CCN(CCc2c[nH]c3ccc(F)cc23)CC1 (configuration not stated) | inactive |
